This is a sample that favours compounds with a hit; in the whole collection about 3.6% have one here.
mHTT-CaM PPI inh = mHTT-calmodulin interaction abrogation | P42858 | AlphaScreen His-mHTT/GST-CaM binding, luminescence | AID 1671202 | 3.6% of 190,000 active | inhibition, % at 15 µM;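 further: 0% = both proteins with DMSO and 100% = one protein alone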
Pf apPOL block = Pf-apPOL DNA polymerase inhibition | inhibition, % at 10 µM | 0.25% of 210,000 active | Recombinant Pf-apPOL, molecular beacon fluorescence, 1.5 h | AID 1794808
An asterisk follows results filed as active; · = no result given; ! = not confirmed by another sample. No stated cut-off is given here; in the data, active means inhibition above about 50%; inactive means the rest.

SMILES	mHTT-CaM PPI inh	Pf apPOL block
Cc1cc(O)c2c(c1)OC(=Cc1ccccc1F)C2=O	42	7
Cc1ccc(-n2cc(C3CCN(C(=O)c4ccc(N(C)C)cc4)CC3)cn2)cc1	63*	-5
CC(N)=Nc1sc2c(c1C#N)CCCC2	-4	-4
Cc1ccc2c(c1)N/C(=C(/C=C(\Cl)[N+](=O)[O-])[N+](=O)[O-])O2	45	-4
Cc1ccc(N=Cc2cc(Br)cc(Cl)c2O)c(N)c1	61*	4
CC1=NOC(=O)/C1=C/c1ccc(OCc2cccc(F)c2)c(Br)c1	31	-2
O=c1[nH]c(-c2ccc(Br)cc2)cn1-c1ccc(Cl)cc1	63*	-4
CN(C)CCNC(=O)C1CCN(c2nc3ccc(-c4ccncc4)nc3s2)CC1	-2	-6
O=C(O)c1ccc(C2Nc3ccc(I)cc3C3C=CCC32)cc1 (stereo not given)	97*	6
O=C(c1ccco1)N1CCN(C2=NN=C(c3cccs3)CS2)CC1	96*	50*
O=C(Nc1ccccc1C(=O)Nc1cccnc1)c1ccccc1	-3	51*!
COc1ccc(S(=O)(=O)n2cccn2)cc1OC	2	-6
Cc1ccc(-n2sc(=O)n(Cc3ccc(F)cc3)c2=O)cc1	·	2
Cc1nc(Nc2ccc(F)cn2)sc1C(=O)N1CCc2ccccc2C1	65*	-3
CSC1=NCCN1C(=O)c1nn(-c2ccccc2)nc1C	·	-24
Cc1ccc2c(Nc3ccc(F)cc3C)c(-c3nc(C)no3)cnc2n1	58*	-4
Cc1ccc(-c2nnc(N3CCC(C(=O)NCC4CCCO4)CC3)o2)cc1 (stereo not given)	10	-5
CCOc1cc(/C=C2/C(=O)ON=C2C)ccc1OCc1ccc(Br)cc1	13	11
Clc1cccc(N2CCN(c3ncnc4c3nc3n4CCCC3)CC2)c1	50	0
O=C(C1CCCCC1)N1CCC(O)(c2ccccc2)C(N2CCCC2)C1 (stereo not given)	51*	-11
Cc1ccc(/C=c2\sc3nc(-c4ccncc4)nn3c2=O)cc1	-3	-30
CCc1cc(C(=O)Nc2cccc(F)c2C)no1	-20	-1
CC1=C(C(=O)Nc2ccccc2F)C(c2cccc(Br)c2)C2=C(CCCC2=O)N1 (stereo not given)	-2	-6
CCN(CC)C(=O)CC(c1cc(OC)c(OC)c(OC)c1)c1c(OC)cc(OC)c2c(-c3ccccc3)cc(=O)oc12 (stereo not given)	69*	9
O=C1N=C(N2CCCCC2)S/C1=C\c1cccs1	-1	-7
SMILES	mHTT-CaM PPI inh	Pf apPOL block
Cc1c(C(=O)Nc2ccccn2)sc2nc(-c3ccccc3)cn12	8	-24
COc1ccc(NC(=O)C2CCc3nc(N4CCCC4)ncc3C2)cc1C(F)(F)F (stereo not given)	5	-10
CCCCCCCc1ccc(C(=O)NC(=Nc2cccc(C)n2)SC)cc1	·	14
Cc1ccc(O)c(NC(=O)c2nn3c(c2Cl)NC(c2ccccc2)CC3C(F)(F)F)c1 (stereo not given)	54*	-2
N#Cc1nc(COc2ccccc2Cl)oc1N1CCN(Cc2ccccc2)CC1	52*	-2
Oc1ccccc1-c1nc2ccccc2[nH]1	65*	1
COc1cc(NS(=O)(=O)c2ccc(NC(=O)COc3ccccc3)cc2)nc(OC)n1	6	-17
CCn1ccc(C(=O)N2CCCC2c2nc(-c3cccc(Cl)c3)no2)n1 (stereo not given)	10	-3
COc1ccc(C(=O)N2CCN(C(=O)c3ccco3)CC2)cc1	1	-5
NC(=O)c1cc2cc(Br)ccc2oc1=Nc1ccc(Br)cc1	6	1
CC(C)(C)N=C1Nc2ccccc2NC12CCCN(C(=O)COc1ccccc1)C2 (stereo not given)	36	-5
CN(C)c1ncncc1N1CCC(C(=O)N2CCCC2)CC1	-5	4
CC1CCCN(S(=O)(=O)c2ccc(C(=O)Nc3nc(-c4ccccn4)cs3)cc2)C1 (stereo not given)	100*	-1
O=C(CSc1nnc(-c2ccco2)c(-c2ccco2)n1)Nc1nc2ccccc2s1	47	-10
CCOc1ccc(N2COc3ccc(OC)cc3C2)cc1	51*	-5
Cc1cc(C)cc(NC(=O)c2ccc([N+](=O)[O-])cc2)c1	3	-2
C#CCOc1c(Cl)cc(/C=C2\C(=O)ON=C2C)cc1OCC	22	-1
COc1ccc(NC(=O)N2CCC3(CC2)Nc2cc(F)ccc2-n2cccc23)cc1OC	61*	-2
O=C1C(=O)N(Cc2ccccc2Cl)c2ccc(Br)cc21	86*	-2
O=C(NCC(O)C1CCCCC1)Nc1ccccc1F (stereo not given)	-17	-10
CC1=NN(c2cccc(Cl)c2)C(=O)/C1=C/c1ccc(F)cc1	8	7
Cc1ccc(CNC(=O)c2ccc(-c3ccsc3)nc2)cc1	-10	0
O=c1c2c(ncn2Cc2cccc(F)c2)n(-c2cccc(F)c2)c(=O)n1C1CC1	-2	-2
COc1ccc([C@H]2C=C3CNS(=O)(=O)[C@H]3C[C@H]2OC(=O)c2cccs2)cc1	12	-7
COc1ccc(OC)c(NC(=O)C2c3ccccc3C(=O)N3CCc4ccccc4C23)c1 (stereo not given)	16	-7
COc1ccc(-c2ncccc2CNC(=O)c2ccc(F)cc2F)cc1	2	-22

Bioassay records from PubChem BioAssay.
